Assay results published in ChEMBL document CHEMBL3988442, “University of Dundee, Small-Polar-MMV Screening Library” (2021).
Among all 69,000 compounds or so, about 420 (0.61%) showed an effect of 50% or more. Shown is part of a subset that was picked to be rich in strong results.

Biological target: T1, Histidine--tRNA ligase (Leishmania infantum) (UniProt A4I591)
T1 sequence (whole entry): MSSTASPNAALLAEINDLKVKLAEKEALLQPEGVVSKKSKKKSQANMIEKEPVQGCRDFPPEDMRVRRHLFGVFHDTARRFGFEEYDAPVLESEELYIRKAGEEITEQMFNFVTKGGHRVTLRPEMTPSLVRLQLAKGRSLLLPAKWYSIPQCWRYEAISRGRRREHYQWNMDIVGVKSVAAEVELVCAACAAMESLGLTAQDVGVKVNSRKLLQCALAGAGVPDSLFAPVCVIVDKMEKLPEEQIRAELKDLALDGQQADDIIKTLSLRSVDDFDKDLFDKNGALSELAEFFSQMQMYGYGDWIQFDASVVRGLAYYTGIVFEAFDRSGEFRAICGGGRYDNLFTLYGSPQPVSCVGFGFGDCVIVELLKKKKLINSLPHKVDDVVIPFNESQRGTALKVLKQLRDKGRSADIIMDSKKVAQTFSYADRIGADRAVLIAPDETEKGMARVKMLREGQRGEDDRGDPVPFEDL
Test: Leishmania infantum Histidine tRNA synthetase (LdHisRS)
Assay type: functional
Design: scale not given: in the data most compounds retested in dose-response had high values
Details: 30 µM

SMILES	Percent Effect [%]
O=C(Cc1cccc(F)c1)N1C[C@H]2CN(Cc3ccccn3)C[C@H]2C1	15.4
CCc1ccccc1OCCN(C)C(=O)CN1CCCC1	22.2
CS(=O)(=O)N[C@@H]1COC[C@@H]2CN(Cc3ccoc3)C[C@@H]21	6.94
O=C1CC(c2ccc(C(=O)O)cc2)c2ncn(-c3cccc(F)c3)c2N1 (stereo not given)	46.6
CC(C(=O)Nc1nccs1)N1CCc2nn(C)c(=O)cc2C1 (stereo not given)	23.2
COc1cc(CNc2cnn(C)c2)cc2c1OCCO2	53.6
Cc1oncc1C(=O)N1CC[C@H]2[C@@H]1CCC(=O)N2CC1CC1	0
Cn1nc2c(cc1=O)CN(CCN1CCCC1=O)CC2	4.39
CCC(C)C(=O)Nc1ccc2oc(=O)n(CCN(C)C)c2c1 (stereo not given)	27.7
CC(=O)Nc1ccc2nc(-c3nccn3CC(C)(C)CO)ccc2c1	10.6
Nc1cc(N2CCCC(COc3ccc(F)cc3)C2)nc(N)n1 (stereo not given)	24.1
CCN(CCN1CCOCC1)C(=O)c1cccnc1	5.71
O=C(NC1CCCC1)N1C[C@H]2CN(c3ccncc3)C[C@@]2(C(=O)O)C1	-1.96
CC(C)=CCN1C[C@H]2CC[C@@H]1CN(C(=O)Cn1c(C)cc(C)nc1=O)C2	23.8
CCc1ccc2c(C3CN(S(C)(=O)=O)C3)ncn2c1	12.6
Cc1nn(C)c(C)c1-c1cc(-c2cnn(C)c2C2CC2)c(C#N)c(N)n1	19
O=C(O)C1c2nc[nH]c2CCN1CC(c1ccccc1)c1ccccc1 (stereo not given)	107
COc1ccc(C2CC(=O)Nc3c2cnn3C)cc1 (stereo not given)	1.91
CCN1CCc2cc(-c3cncn3CCNC3CCS(=O)(=O)C3)ccc21 (stereo not given)	29.6
Cc1[nH]nc(CCC(=O)N2C[C@H]3CC[C@@H]2CN(C(=O)N(C)C)C3)c1C	13.9
Cc1sc2nc(CCN)nc(N(CCN(C)C)CC3CCCO3)c2c1C (stereo not given)	4.42
CN(Cc1cccnc1)c1nccc(N2CCN[C@H]3CS(=O)(=O)C[C@H]32)n1	12.9
CN1CCN(C[C@@H]2OC[C@H]3CN(CCc4ccccc4)CC[C@H]32)CC1	22.6
CN(CCCN1CCCCCC1)C(=O)c1ccccc1NCC(=O)O	50.6

SMILES	Percent Effect [%]
CS(=O)(=O)CC(=O)N1C[C@@H]2COC[C@]2(c2nnc(C3CC3)o2)C1	15.1
CN(C)C(=O)CN1CCCC1c1cccc(Cc2ccccc2F)n1 (stereo not given)	55.7
O=C(c1cccc(F)c1)N1CCN2C[C@H](OCc3cccnc3)C[C@H]2C1	9.49
CCC1=N[C@@]2(CC[C@@H]3CN(Cc4ccc(Cl)cc4)C[C@@H]32)C(=O)N1	3.01
Cc1nc([C@@H]2C[C@@H]3CCN(C(=O)Cc4cccc(F)c4)C[C@H]3O2)no1	9.09
CC(C)CNc1nc(C(=O)/N=c2\[nH]nc(C(C)(C)C)s2)cs1	1.91
O=c1c2cnc(N3CCOCC3)nc2ccn1-c1ccccc1	50
O=S(=O)(c1cccnc1)N1C[C@@H]2COC[C@]2(COCC2CC2)C1	1.75
COCCN1C[C@H]2CN(C(=O)c3ccno3)CCN2C1=O	11.1
O=C(Nc1cnccn1)[C@H]1COC[C@H]2CN(c3ncc(F)cn3)C[C@H]21	18.8
N#Cc1c(SCCN2CCCCCC2)sc2c(O)cc(O)nc12	24.7
CS(=O)(=O)N1C[C@@H]2CC[C@H](C1)N(Cc1cscn1)C2=O	15.2
Cc1ccc(CN2CC[C@@H]3OCCN(S(C)(=O)=O)[C@H]3CC2)s1	7.55
Cc1nc(C)n(CC2CCCN2Cc2nc(N)c3ccccc3n2)n1 (stereo not given)	36.5
CS(=O)(=O)N1C[C@H]2N(c3ncccn3)CCC[C@@]2(C(=O)NCC2CC2)C1	6.36
CCn1nc2c(cc1=O)CN(Cc1nc3ccccc3c(=O)[nH]1)CC2	25
COC[C@@]12CC[C@@H](N3CCOCC3)C[C@H]1CCN(c1cc(C)ccn1)C2	19.4
Cc1cccc(N2Cc3nc(=O)n(Cc4cccc(F)c4)n3C2=O)c1	14.1
CC(=O)Nc1ccc2nc(-c3nccn3C[C@@H]3CCCO3)ccc2c1	51.1
O=C(C1CCCCC1)N1C[C@@H]2CCN(c3cnccn3)C[C@@H]2C1	46.8
COCC1c2c(cnn2C)CCN1C(=O)c1cscn1 (stereo not given)	11.7
COc1cc(F)c(S(=O)(=O)Nc2cnc(O)cc2C)cc1OC	97.6
CN1[C@H](CN2CCCC2)C[C@@H]2CN(Cc3ccoc3)CC[C@@H]21	6.84
CCN1CCN(Cc2c(-c3ccco3)[nH]c3ncccc23)CC1	4.35

SMILES	Percent Effect [%]
Cn1nc(Cn2ccnc2)c2c1CN(c1ncccn1)C2	3.51
CCC(C)CNc1ccc2oc(COC)nc2c1 (stereo not given)	94.2
COCCOc1ccccc1C(=O)N1CCCCC1c1nccs1 (stereo not given)	50
CC(=O)N1[C@H](Cn2cncn2)C[C@@H]2CN(Cc3cccnc3)CC[C@@H]21	13.9
CN(C)c1ncccc1N(C)C(=O)Cn1cc(-c2ccccc2)nn1	0
COCc1nc2cc(NCc3scnc3C)ccc2o1	54.5
CC(C)Oc1ccccc1C1CC(=O)Nc2c1cnn2C (stereo not given)	-14.3
COc1ccc(N)c(N2CCN(C(C)=O)CC2)n1	61.6
COC[C@@]12CC[C@@H](N3CCOCC3)C[C@H]1CCN(c1ncccc1F)C2	19.4
O=C(NCc1cccnc1)[C@H]1CC[C@@H]2[C@@H](CCN2c2ncccn2)O1	7
CCCN1C[C@H]2CC[C@@H]1CN(Cc1ccc(-n3cccn3)cc1)C2	50.8
N#Cc1ccsc1N1CCC(Sc2ncc[nH]2)C1=O (stereo not given)	20.4
Cc1nccn1-c1cccc(C2CCCN(C3CCCC3)C2)n1 (stereo not given)	65.2
CN1CCO[C@@H]2CN(C(=O)NCc3ccccc3)CC[C@@H]2C1	4.54
Cc1noc(C)c1CN1C[C@@H]2CC[C@H](C1)N(Cc1cc(F)cc(F)c1)C2	24.7
CN(C)C(=O)N1C[C@@H]2CCCO[C@@H]2[C@H](N(C)Cc2ccco2)C1	11.4
COc1cccn(CC(=O)N2CCCC3(CCOCC3)C2)c1=O	98.9
c1cncc(-c2ccc3c(c2)CCC32CCN(Cc3nccs3)CC2)c1	48
CN(c1cccnn1)[C@@H]1CC[C@@H]2CN(Cc3cccc(C(=O)O)c3)C[C@@H]21	5.63
O=C(NC1CC1)[C@@H]1C[C@@H]2CCN(Cc3ccccc3)C[C@@H]2O1	-7
Cn1cccc1C(=O)N1CC[C@H]2[C@@H]1CCC(=O)N2CC1CC1	21.1
Cn1cc(C(=O)N2C[C@@H]3CN(S(C)(=O)=O)CCO[C@@H]3C2)cn1	7.55
